Screen size: about 5,500 compounds; about 2,000 (36%) were called active. Another 18% or so got no clear call; they are omitted. Cut-off read from the data, not from the text of the source: active = normalized growth mostly below about 0.91 (no sharp cut-off); inconclusive = no clear call, values can overlap the other calls; inactive = mostly above about 0.92. The list shows a part of the results.
Assay: chemical genetic growth profiling, strain panel (AID 1159580);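 note: tested at 20 µM; growth read once vehicle control cultures reached saturation at 30 °C; 1 = growth at the plate median or of vehicle wells; lower values mean less growth of the strain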
Conditions: S. cerevisiae deletion strains, growth OD
[1] = locus YAL013W, strain DEP1, active compounds read low
[2] = locus YCL061C, strain MRC1, active compounds read low
[3] = locus YGR078C, strain PAC10, active compounds read low
[4] = locus YHR030C, strain SLT2, active compounds read low
[5] = locus YJL095W, strain BCK1, active compounds read low
[6] = locus YJL187C, strain SWE1, active compounds read low
[7] = locus YMR307W, strain GAS1, active compounds read low
[8] = locus YNL322C, strain KRE1, active compounds read low
[9] = locus YPL055C, strain LGE1, active compounds read low
[10] = locus YPL241C, strain CIN2, active compounds read low
[11] = locus YBR229C, strain ROT2, active compounds read low
[12] = locus YDL101C, strain DUN1, active compounds read low
[13] = locus YEL061C, strain CIN8, active compounds read low
[14] = locus YGR229C, strain SMI1, active compounds read low
[15] = locus YJR043C, strain POL32, active compounds read low
[16] = locus YKL190W, strain CNB1, active compounds read low
[17] = locus YLR039C, strain RIC1, active compounds read low
[18] = locus YLR262C, strain YPT6, active compounds read low
[19] = locus YOL006C, strain TOP1, active compounds read low

Measured: normalized growth

Nc1nnc(-c2cccc(Cl)c2Cl)c(N)n1
inactive: [1] 0.995 | locus YAL021C, strain ccr4, active compounds read low 1.01 | locus YAL026C, strain drs2, active compounds read low 1.02 | locus YAL030W, strain snc1, active compounds read low 1.03 | locus YAL040C, strain CLN3, active compounds read low 0.986 | locus YBL061C, strain skt5, active compounds read low 1.02 | locus YBR009C, strain hhf1, active compounds read low 1.03 | locus YBR023C, strain chs3, active compounds read low 1.02 | locus YBR171W, strain sec66, active compounds read low 1.04 | locus YBR231C, strain swc5, active compounds read low 1.03 | locus YBR279W, strain paf1, active compounds read low 1.02 | locus YCL011C, strain gbp2, active compounds read low 1.02 | locus YCL016C, strain dcc1, active compounds read low 1.01 | locus YCL061C, strain MRC1 (second series), active compounds read low 1.01 | [2] 1.02 | locus YCL069W, strain vba3, active compounds read low 1.02 | locus YCR088W, strain abp1, active compounds read low 1.02 | locus YDL005C, strain med2, active compounds read low 1.02 | locus YDL040C, strain nat1, active compounds read low 1.02 | locus YDR001C, strain nth1, active compounds read low 1.02 | locus YDR069C, strain doa4, active compounds read low 1.04 | locus YDR137W, strain rgp1, active compounds read low 1.02 | locus YDR159W, strain sac3, active compounds read low 1.03 | locus YDR195W, strain ref2 1.03 | locus YDR297W, strain sur2, active compounds read low 1.02 | locus YDR334W, strain swr1, active compounds read low 1.02 | locus YDR335W, strain msn5, active compounds read low 1.02 | locus YDR363W, strain ESC2, active compounds read low 0.985 | locus YDR392W, strain spt3, active compounds read low 0.987 | locus YEL003W, strain gim4, active compounds read low 1.02 | locus YEL037C, strain rad23, active compounds read low 1.01 | locus YEL061C, strain CIN8 (second series), active compounds read low 1.02 | locus YER002W, strain NOP16, active compounds read low 0.976 | locus YER015W, strain faa2, active compounds read low 1.03 | locus YER016W, strain bim1, active compounds read low 1.02 | locus YER111C, strain swi4, active compounds read low 1.03 | locus YER155C, strain BEM2 (second series), active compounds read low 1.04 | locus YFR010W, strain ubp6, active compounds read low 1.01 | locus YGL167C, strain pmr1, active compounds read low 1.02 | locus YGL173C, strain kem1, active compounds read low 1.03 | locus YGL227W, strain vid30, active compounds read low 1.03 | locus YGL240W, strain doc1, active compounds read low 1.03 | locus YGL253W, strain hxk2, active compounds read low 1.02 | [3] 1.01 | locus YHR013C, strain ard1, active compounds read low 1.05 | locus YHR027C, strain rpn1, active compounds read low 1.02 | [4] 1 | locus YHR079C, strain IRE1, active compounds read low 0.995 | locus YHR142W, strain chs7, active compounds read low 1.02 | locus YJL092W, strain hpr5, active compounds read low 1.01 | locus YJL095W, strain BCK1 (second series), active compounds read low 1.02 | [5] 0.997 | locus YJL115W, strain asf1, active compounds read low 1.03 | locus YJL129C, strain trk1, active compounds read low 1.04 | locus YJL154C, strain vps35, active compounds read low 1.02 | locus YJL164C, strain tpk1, active compounds read low 1.02 | locus YJL166W, strain qcr8, active compounds read low 1.03 | [6] 1.02 | locus YJR066W, strain TOR1, active compounds read low 0.949 | locus YKL160W, strain elf1, active compounds read low 1.03 | locus YKR026C, strain gcn3, active compounds read low 1 | locus YKR091W, strain srl3, active compounds read low 1.02 | locus YLL001W, strain dnm1, active compounds read low 0.997 | locus YLL026W, active compounds read low 1.02 | locus YLL041C, strain sdh2, active compounds read low 1.02 | locus YLR027C, strain aat2, active compounds read low 1.03 | locus YLR113W, strain HOG1, active compounds read low 0.966 | locus YLR221C, strain rsa3, active compounds read low 1.02 | locus YLR258W, strain gsy2, active compounds read low 1.02 | locus YLR262C, strain YPT6 (second series), active compounds read low 1.02 | locus YLR320W, strain mms22, active compounds read low 1.03 | locus YLR342W, strain FKS1, active compounds read low 1.02 | locus YLR357W, strain rsc2, active compounds read low 1.07 | locus YLR370C, strain arc18, active compounds read low 1.02 | locus YLR384C, strain iki3, active compounds read low 1.02 | locus YML120C, strain ndi1, active compounds read low 0.994 | locus YMR058W, strain fet3, active compounds read low 1.02 | locus YMR125W, strain sto1, active compounds read low 1.05 | locus YMR129W, active compounds read low 1.02 | locus YMR205C, strain PFK2, active compounds read low 1.03 | locus YMR231W, strain pep5, active compounds read low 1.01 | [7] 1.01 | locus YNL071W, strain lat1, active compounds read low 1.01 | locus YNL175C, strain NOP13, active compounds read low 0.986 | locus YNL183C, strain NPR1, active compounds read low 0.949 | locus YNL197C, strain WHI3, active compounds read low 0.991 | locus YNL209W, strain ssb2, active compounds read low 1.02 | locus YNL224C, strain SQS1, active compounds read low 0.981 | locus YNL248C, strain rpa49, active compounds read low 1.02 | locus YNL322C, strain KRE1 (second series), active compounds read low 1.02 | [8] 1.01 | locus YNR049C, strain mso1, active compounds read low 1.03 | locus YOR001W, strain rrp6, active compounds read low 1.02 | locus YOR070C, strain gyp1, active compounds read low 1.02 | locus YOR080W, strain dia2, active compounds read low 1.03 | locus YOR083W, strain WHI5 (second series), active compounds read low 0.992 | locus YOR083W, strain WHI5, active compounds read low 1.01 | locus YOR106W, strain vam3, active compounds read low 1.03 | locus YOR231W, strain MKK1, active compounds read low 1.01 | locus YOR265W, strain rbl2, active compounds read low 1.02 | locus YOR270C, strain vph1, active compounds read low 1.08 | locus YOR290C, strain snf2, active compounds read low 1.04 | locus YPL051W, strain arl3, active compounds read low 1.02 | [9] 0.994 | locus YPL078C, strain atp4, active compounds read low 1.01 | locus YPL106C, strain sse1, active compounds read low 1.02 | locus YPL240C, strain hsp82, active compounds read low 1.02 | [10] 1 | locus YPL256C, strain CLN2, active compounds read low 0.989

CSC(=NCc1cccnc1)NC#N
inactive: [1] 0.991 | [11] 1 | [2] 1 | [12] 1 | locus YDR150W, strain NUM1, active compounds read low 0.997 | [13] 0.993 | [3] 1 | [14] 1 | [4] 1.01 | locus YHR087W, strain rtc3, active compounds read low 1 | [6] 0.994 | [15] 0.986 | locus YJR075W, strain HOC1, active compounds read low 0.998 | [16] 0.998 | [17] 1 | locus YLR058C, strain SHM2 (second series), active compounds read low 0.992 | locus YLR085C, strain ARP6, active compounds read low 1.02 | [18] 1.01 | locus YML094W, strain GIM5, active compounds read low 1.06 | locus YMR219W, strain ESC1, active compounds read low 1 | locus YMR263W, strain SAP30, active compounds read low 0.992 | locus YNL153C, strain GIM3, active compounds read low 1.01 | locus YNL298W, strain CLA4 (second series), active compounds read low 1.01 | [8] 0.998 | locus YNR030W, strain Alg12, active compounds read low 1 | [19] 1.03 | [9] 0.994 | [10] 0.987 | locus YPR135W, strain CTF4, active compounds read low 1.01

COC(=O)C[C@H]1C(C)(C)C(=O)[C@@H]2CC3=C4CC(OC)O[C@@H](c5ccoc5)[C@]4(C)CCC3[C@@]1(C)C2=O (stereo partly specified)
inactive: locus YBR021W, strain FUR4, active compounds read low 1.01 | [11] 0.994 | locus YCL029C, strain bik1, active compounds read low 0.987 | locus YDL035C, strain GPR1, active compounds read low 1.02 | locus YDL074C, strain BRE1, active compounds read low 1.01 | [12] 1.01 | locus YDL134C, strain PPH21, active compounds read low 1 | locus YDL185W, strain tfp1, active compounds read low 1 | locus YDL192W, strain arf1, active compounds read low 1 | locus YDR101C, strain arx1, active compounds read low 0.995 | locus YDR162C, strain NBP2, active compounds read low 1 | locus YDR318W, strain mcm21, active compounds read low 0.998 | locus YDR388W, active compounds read low 0.991 | locus YDR502C, strain sam2, active compounds read low 0.989 | [13] 0.999 | locus YER110C, active compounds read low 0.994 | locus YER155C, strain BEM2, active compounds read low 1.01 | locus YER167W, strain BCK2, active compounds read low 1.01 | locus YGL078C, strain dbp3, active compounds read low 1.01 | locus YGL086W, strain mad1, active compounds read low 0.995 | locus YGL248W, strain PDE1, active compounds read low 1.01 | [3] 1.01 | locus YGR135W, strain pre9, active compounds read low 0.99 | [14] 1.03 | locus YGR252W, strain gcn5, active compounds read low 1.01 | [4] 1 | locus YHR079C, strain IRE1 (second series), active compounds read low 0.996 | locus YHR094C, strain hxt1, active compounds read low 0.993 | locus YHR129C, strain ARP1, active compounds read low 1.01 | locus YHR200W, strain rpn10, active compounds read low 0.997 | locus YIL066C, strain RNR3, active compounds read low 1.01 | locus YIL073C, strain SPO22, active compounds read low 0.995 | locus YIL125W, strain kgd1, active compounds read low 0.998 | locus YIR030C, strain dcg1, active compounds read low 1 | [5] 1.01 | locus YJL134W, strain LCB3, active compounds read low 1.01 | locus YJL168C, strain set2, active compounds read low 0.996 | locus YJL187C, strain SWE1 (second series), active compounds read low 1.01 | [15] 1.02 | locus YKL009W, strain mrt4, active compounds read low 0.984 | locus YKL068W, active compounds read low 1 | locus YKL085W, strain MDH1 (second series), active compounds read low 1 | locus YKL085W, strain MDH1, active compounds read low 1 | [16] 1.01 | locus YKR001C, strain vps1, active compounds read low 1 | [17] 0.969 | locus YLR058C, strain SHM2, active compounds read low 1 | locus YLR102C, strain apc9, active compounds read low 1 | [18] 0.982 | locus YLR268W, strain sec22, active compounds read low 1.01 | locus YLR330W, strain CHS5, active compounds read low 1 | locus YLR342W, strain FKS1 (second series), active compounds read low 0.991 | locus YLR371W, strain rom2, active compounds read low 1 | locus YLR418C, strain cdc73, active compounds read low 0.992 | locus YML016C, strain PPZ1, active compounds read low 1 | locus YML032C, strain rad52, active compounds read low 0.997 | locus YML124C, strain tub3, active compounds read low 1 | locus YMR078C, strain ctf18, active compounds read low 0.99 | locus YMR223W, strain ubp8, active compounds read low 1.01 | [7] 1.03 | locus YNL067W, strain RPL9B, active compounds read low 1.01 | locus YNL233W, strain BNI4, active compounds read low 1.04 | locus YNL250W, strain rad50, active compounds read low 0.986 | locus YNL271C, strain bni1, active compounds read low 1 | locus YNL298W, strain CLA4, active compounds read low 0.984 | locus YNL307C, strain MCK1, active compounds read low 0.985 | locus YNR052C, strain pop2, active compounds read low 1.01 | [19] 1.06 | locus YOL012C, strain htz1 1.32 | locus YOL147C, strain pex11, active compounds read low 0.995 | locus YOR061W, strain CKA2, active compounds read low 0.999 | locus YOR069W, strain VPS5, active compounds read low 1.01 | locus YOR136W, strain idh2, active compounds read low 0.999 | locus YOR144C, strain elg1, active compounds read low 0.988 | locus YOR184W, strain ser1, active compounds read low 1.01 | locus YOR316C, strain cot1, active compounds read low 1 | [9] 1.03 | [10] 1 | locus YPR119W, strain clb2, active compounds read low 1.01 | locus YPR141C, strain kar3, active compounds read low 0.999 | locus YPR163C, strain tif3, active compounds read low 0.996 | locus YPR167C, strain met16, active compounds read low 1 | strain wtn01, active compounds read low 1.01

From PubChem BioAssay AID1159580 (chemical genetic matrix, 2015)
